Data reported in PubChem BioAssay.
Calls of active or inactive are those of the source.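 Rule for the calls, unless noted: active = inhibition at or above 50% at 10 µM; inactive = inhibition below 50%.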

Columns and labels:
[1] = inhibitors of TNFa-induced NFkB p65 translocation, primary screen, imaging, HUVEC, MLSMR starter and 10KST1 sets (AID 438;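 active = inhibition above 20% together with a positive visual image hit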;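 note: compound added about 3h40 before a 20 min TNFalpha stimulation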;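 for inhibition: signal is the nuclear over cytoplasmic p65 intensity ratio per well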); conditions: HUVEC TNFa-induced p65 nuclear translocation; cell count: measured here: nuclei count (cytotoxicity indicator), at 2.08 µM; inhibition: at 2 µM, stronger effect = higher value, 0% TNFa-plus-vehicle, 100% no-TNFa wells
[2] = reduction of polyQ htt aggregates in cells – imaging, exon1htt(103Q)mCFP cells, high-content imaging, primary screen (AID 483;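 active = visual image review flags a hit and inhibition of aggregation exceeds 20%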;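 note: compound exposure lasted 3 days before fixation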;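 for nuclei count: percent of the per-plate median nuclei count of sample wells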); conditions: exon1htt(103Q)mCFP cell line, aggregate imaging, at 2 µM; inhibition of aggregation: stronger effect = higher value; nuclei count: measured here: cell count, toxicity
[3] = endothelial E-selectin expression blockers – imaging, HUVEC, immunofluorescence, MLSMR starter and 10KST1 sets, primary screen (AID 487;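 active = visually confirmed hit in the image check and inhibition above 20%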;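 for inhibition: signal is fraction of cell area covered by stained E-selectin grains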;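 for nuclei count: 100% = median nuclei count of all wells on the same plate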); conditions: HUVEC TNFalpha-induced E-selectin immunofluorescence imaging, at 2 µM; inhibition: stronger effect = higher value; nuclei count: measured here: cell number, toxicity
[4] = target: Voltage-gated potassium channel subunit beta-2 (Rattus norvegicus) (UniProt P62483); assay: inhibitors of rat Kvbeta2 reductase activity – biochemical, NADPH fluorescence, primary screen (AID 622;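 active = fluorescence slope higher than the sample average by over 3 SD, cut at about -0.22 in these data, passing the limit was not always enough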;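 note: slope of raw intensity against log time taken from 70 to 1610 s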); conditions: recombinant KvBeta, 4-cyanobenzaldehyde reduction, at 10 µM, stronger effect = higher value
[5] = target: Voltage-gated potassium channel subunit beta-2 (Rattus norvegicus) (UniProt P62483); assay: enhancers of rat Kvbeta2 NADPH turnover – biochemical, NADPH fluorescence, primary screen (AID 623;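 active = NADPH fluorescence slope more negative than the mean of all samples by about 3 SD, 99.7% confidence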;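 note: fluorescence intensity change per second fitted from 20 to 320 s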); conditions: Recombinant KvBeta, NADPH fluorescence decrease slope, 10 min; at 10 µM; stronger effect = lower value
[6] = target: Alpha-2C adrenergic receptor (Homo sapiens) (UniProt P18825); assay: compounds altering alpha2C-coupled GIRK flux – cell-based, HEK293 alpha2C/GIRK1/2, thallium flux, primary screen (AID 624;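 active = fluorescence slope after compound addition differing from the mean of all screened samples at 99.7% confidence, in either direction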;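 note: slope of fluorescence ratio to pre-addition baseline per second over 15 to 24 s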); conditions: thallium flux BTC fluorescence, at 10 µM, actives lie on both sides
[7] = blockers of RIG-like receptor reporter activation – cell-based, Sendai virus stimulus, luciferase, 10K MLSCN set, TLR/RLR signaling modifier project, primary screen (AID 602276); conditions: HEK293 RL24 IRF3 luciferase reporter, at 10 µM, stronger effect = higher value;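 note: firefly luciferase from ISG56 promoter only with Renilla not read in this screen; 0% = Sendai virus plus DMSO and 100% = medium plus DMSO without virus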
[8] = TLR3 IRF3 reporter activation blockers – cell-based, poly I:C stimulus, luciferase, 10K MLSCN set, primary screen (AID 602277;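 active = inhibition of the reporter signal at or above 50%; inactive = inhibition below 50%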); conditions: HEK293-TLR3 RL24 IRF3 luciferase reporter, at 10 µM, stronger effect = higher value

Alpha-2C adrenergic receptor (Homo sapiens), sequence (P18825 whole entry, looked up): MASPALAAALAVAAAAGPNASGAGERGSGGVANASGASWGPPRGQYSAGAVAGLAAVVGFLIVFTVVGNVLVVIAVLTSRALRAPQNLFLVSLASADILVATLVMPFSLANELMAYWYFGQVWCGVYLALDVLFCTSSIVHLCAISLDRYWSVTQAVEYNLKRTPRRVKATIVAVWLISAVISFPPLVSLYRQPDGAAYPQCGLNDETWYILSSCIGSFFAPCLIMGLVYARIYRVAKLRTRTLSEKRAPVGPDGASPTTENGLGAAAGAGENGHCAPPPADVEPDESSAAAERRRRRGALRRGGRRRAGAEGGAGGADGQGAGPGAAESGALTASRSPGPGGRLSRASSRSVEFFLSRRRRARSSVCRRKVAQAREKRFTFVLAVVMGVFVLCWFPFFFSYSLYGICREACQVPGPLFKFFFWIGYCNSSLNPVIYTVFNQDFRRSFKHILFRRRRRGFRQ
Voltage-gated potassium channel subunit beta-2 (Rattus norvegicus), sequence (P62483 whole entry, looked up): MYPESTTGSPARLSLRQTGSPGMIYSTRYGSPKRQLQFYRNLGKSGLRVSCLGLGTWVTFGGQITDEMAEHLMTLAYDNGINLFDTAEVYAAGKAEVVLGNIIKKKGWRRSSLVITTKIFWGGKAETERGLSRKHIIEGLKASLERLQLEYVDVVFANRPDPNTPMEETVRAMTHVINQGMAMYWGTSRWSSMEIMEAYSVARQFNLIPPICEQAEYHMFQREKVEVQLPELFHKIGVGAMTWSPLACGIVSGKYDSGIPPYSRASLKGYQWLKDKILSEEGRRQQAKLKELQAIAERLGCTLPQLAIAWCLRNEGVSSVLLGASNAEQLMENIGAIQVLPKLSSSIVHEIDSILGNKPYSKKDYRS

Row | Structure (SMILES) | cell count [1] | inhibition [1] | inhibition of aggregation [2] | nuclei count [2] | inhibition [3] | nuclei count [3] | fluorescence slope [4] | NADPH fluorescence slope [5] | slope [6] | inhibition [7] | inhibition [8]
1 | COC(=O)c1ccc(Cl)c(NC(C)=O)c1 | 367 | 1.8% (inactive) | -20.6% (inactive) | 110% | -48.4% (inactive) | 78.5% | -0.433 (inactive) | -4.1e-05 (inactive) | 0.00415 (inactive) | 4.64% (inactive) | 34.3% (inactive)
2 | CC(=O)Nc1c(O)nc(SCC(=O)Nc2nnc(CC(C)C)s2)[nH]c1=O | 780 | -3.3% (inactive) | 0% (inactive) | 114% | -41% (inactive) | 104% | -0.541 (inactive) | 1.8e-05 (inactive) | 0.00412 (inactive) | -9.44% (inactive) | -13.3% (inactive)
3 | CCOc1ncccc1C(=O)OCC(=O)N1CC(=O)Nc2ccccc21 | 371 | 2.2% (inactive) | -21.8% (inactive) | 102% | -9.8% (inactive) | 111% | -0.486 (inactive) | 3.8e-06 (inactive) | 0.00558 (inactive) | 7.28% (inactive) | 22.7% (inactive)
4 | CCCCOC(=O)CNc1nnc(SCC(=O)OCC)[nH]c1=O | 659 | -10.5% (inactive) | 9.9% (inactive) | 94.8% | -32.4% (inactive) | 110% | -0.572 (inactive) | -7.9e-06 (inactive) | 0.00508 (inactive) | 2.96% (inactive) | -3.08% (inactive)
5 | Cc1c(NC(=O)c2ccc(CN3CCc4ccccc4C3)cc2)c(=O)n(-c2ccccc2)n1C | 593 | -5.6% (inactive) | -45.4% (inactive) | 110% | -70.8% (inactive) | 142% | -0.403 (inactive) | -4.1e-05 (inactive) | 0.0063 (inactive) | 5.86% (inactive) | 7.1% (inactive)
6 | Cc1cccc(-c2cc3nc(C)cc(NCCCN(C)C)n3n2)c1 | 399 | -0.5% (inactive) | -9.4% (inactive) | 114% | -44.2% (inactive) | 98.7% | -0.56 (inactive) | -7.5e-05 (inactive) | 0.00413 (inactive) | 21% (inactive) | 9.1% (inactive)
7 | CCOc1ccc(NC(=O)CSc2nnc(Cc3cccn3C)n2-c2ccc(OC)cc2)cc1 | 366 | -0.3% (inactive) | 0.9% (inactive) | 98% | -103% (inactive) | 117% | -0.489 (inactive) | 1.6e-05 (inactive) | 0.0062 (inactive) | -4.09% (inactive) | -3.93% (inactive)
8 | CCC(C)(C)NC(=O)C(c1ccco1)N(C(=O)Cn1nnc2ccccc21)c1ccc2c(c1)OCO2 (stereo not drawn) | 497 | -25% (inactive) | 14.5% (inactive) | 86% | -10.4% (inactive) | 102% | -0.522 (inactive) | -2e-05 (inactive) | 0.00407 (inactive) | 14.6% (inactive) | 21% (inactive)
9 | CC1=C(C(=O)NC2CCCC(C)C2C)C2(CCCCC2)OC1=O (stereo not drawn) | 515 | 3.3% (inactive) | 18.1% (inactive) | 64.9% | -37.4% (inactive) | 114% | -0.598 (inactive) | -6.8e-07 (inactive) | 0.00687 (inactive) | -0.153% (inactive) | 17.7% (inactive)
10 | Cc1ccccc1C(=O)NC1CCN(Cc2nnnn2CCc2ccccc2)CC1 | 597 | -10.4% (inactive) | -10.6% (inactive) | 107% | 0.8% (inactive) | 102% | -0.491 (inactive) | -3.4e-05 (inactive) | 0.0062 (inactive) | 5.02% (inactive) | 33.8% (inactive)
11 | CSCCC(C(=O)Nc1ccc2c(c1)OCO2)N1C(=O)c2ccccc2C1=O (stereo not drawn) | 632 | 3.8% (inactive) | -16.3% (inactive) | 96.3% | -138% (inactive) | 107% | -0.61 (inactive) | -7.2e-06 (inactive) | 0.006 (inactive) | 9.29% (inactive) | 22% (inactive)
12 | CCOc1ccc(NC(=O)CSc2nccn2C)cc1 | 309 | 15.3% (inactive) | 3.1% (inactive) | 106% | -28.1% (inactive) | 114% | -0.28 (inactive) | 1e-05 (inactive) | 0.00367 (inactive) | -18.3% (inactive) | -80.7% (inactive)
13 | O=C(c1cc2n(n1)C(C(F)(F)F)CC(c1ccc(Cl)cc1)N2)N1CCCC1 (stereo not drawn) | 259 | -5.8% (inactive) | -22.3% (inactive) | 112% | -9.7% (inactive) | 102% | -0.322 (inactive) | 4.7e-06 (inactive) | 0.00413 (inactive) | 14.3% (inactive) | 16.5% (inactive)
14 | CCCCOc1ccc(CSc2n[nH]c(C)n2)cc1 | 243 | 0.2% (inactive) | -0.4% (inactive) | 86.8% | 5.3% (inactive) | 96.6% | -0.435 (inactive) | 2.4e-05 (inactive) | 0.00825 (inactive) | -55.7% (inactive) | -90.2% (inactive)
15 | Cc1ccc(NC(=O)CSc2nnc(CNC(=O)c3c(F)cccc3Cl)o2)cc1 | 645 | -10% (inactive) | -19.6% (inactive) | 108% | -49% (inactive) | 118% | -0.346 (inactive) | -7.5e-06 (inactive) | 0.00601 (inactive) | 1.9% (inactive) | 10.9% (inactive)
16 | CC(C)NC(=O)CSc1nc2ccccc2n1-c1ccccc1 | 379 | 2.5% (inactive) | -2.9% (inactive) | 84.5% | -80.1% (inactive) | 125% | -0.59 (inactive) | 9.8e-06 (inactive) | 0.00781 (inactive) | -22.3% (inactive) | -5.89% (inactive)
17 | CCN(CC)CCNC(=O)c1ccc(CS(=O)(=O)c2ccc(Br)cc2)o1 | 655 | 11.2% (inactive) | -11.8% (inactive) | 103% | 21.7% (inactive) | 117% | -0.611 (inactive) | -3.9e-05 (inactive) | 0.00568 (inactive) | 7.79% (inactive) | 25.7% (inactive)
18 | CCOC(=O)c1nc2sc3c(c2c(=O)[nH]1)CCCC3 | 763 | -1.6% (inactive) | -9.6% (inactive) | 84.3% | 2.7% (inactive) | 102% | -0.0445 (active) | -1.1e-05 (inactive) | 0.0045 (inactive) | 13.1% (inactive) | 11.2% (inactive)
19 | c1cc(-c2nc3ccccc3o2)nc(-c2nc3ccccc3o2)c1 | 426 | 17% (inactive) | -10.7% (inactive) | 82.8% | 9.6% (inactive) | 113% | -0.39 (inactive) | -5.8e-05 (inactive) | 0.00362 (inactive) | 16.6% (inactive) | 30.1% (inactive)
20 | CCOC(=O)C1CCN(c2c(N3CCCC(C(=O)OCC)C3)c(=O)c2=O)CC1 (stereo not drawn) | 838 | 3.2% (inactive) | -6.4% (inactive) | 101% | -138% (inactive) | 115% | -0.616 (inactive) | 9.3e-06 (inactive) | 0.0058 (inactive) | -1.39% (inactive) | 19.7% (inactive)
21 | CC1(C)CC(=O)C(C=Nc2ccc3c(c2)OCO3)=C(O)C1 | 329 | 1% (inactive) | 12.6% (inactive) | 104% | -252% (inactive) | 86.4% | -0.435 (inactive) | -6.8e-05 (inactive) | 0.00387 (inactive) | -6.77% (inactive) | -5.98% (inactive)
22 | Cc1cc(C)c(C)c(OCC(=O)NCC2CCCO2)c1 (stereo not drawn) | 371 | -13.5% (inactive) | -15% (inactive) | 97.1% | -65.1% (inactive) | 110% | -0.521 (inactive) | -3.4e-05 (inactive) | 0.0063 (inactive) | -5.32% (inactive) | 21% (inactive)
23 | O=C(Cn1ncc2c(=O)oc3ccccc3c21)NCCCN1CCCC1=O | 807 | -9.2% (inactive) | 10.5% (inactive) | 84.8% | -33% (inactive) | 116% | -0.576 (inactive) | -1.5e-05 (inactive) | 0.00642 (inactive) | 1.1% (inactive) | 24.5% (inactive)
24 | CCc1nnc(NC(=O)CSc2nnc(CSc3nc(C)cc(C)n3)n2CC)s1 | 424 | -5% (inactive) | -13.6% (inactive) | 128% | -40.7% (inactive) | 129% | -0.37 (inactive) | 8.3e-06 (inactive) | 0.00824 (inactive) | -5.81% (inactive) | -12.1% (inactive)
25 | CCOc1cc(C(=O)N(C)Cc2cc3ccccc3[nH]c2=O)cc(OCC)c1OCC | 376 | 0.6% (inactive) | 22.5% (inactive) | 87.4% | -205% (inactive) | 196% | -0.325 (inactive) | -5e-05 (inactive) | 0.00465 (inactive) | 11.9% (inactive) | 18.9% (inactive)
26 | Cc1ccc(C(=O)Nc2ccc3c(c2)OCO3)cc1S(=O)(=O)N1CCCC1 | 396 | 0% (inactive) | 12.6% (inactive) | 83.3% | 14.2% (inactive) | 107% | -0.398 (inactive) | 1.4e-05 (inactive) | 0.00564 (inactive) | 10.6% (inactive) | -64.5% (inactive)
27 | O=C(CSc1nc(O)c(Cc2ccccc2)c(=O)[nH]1)Nc1ccccc1 | 366 | 5.3% (inactive) | 0.2% (inactive) | 95.2% | 5.2% (inactive) | 115% | -0.44 (inactive) | -3e-05 (inactive) | 0.00311 (inactive) | 3.29% (inactive) | 24.3% (inactive)
28 | COC(=O)C1=C(C)NC(=O)C1(Nc1ccc(Cl)cn1)C(F)(F)F (stereo not drawn) | 324 | 1.8% (inactive) | 3.9% (inactive) | 95.1% | -63.7% (inactive) | 125% | -0.317 (inactive) | -1.2e-05 (inactive) | 0.00613 (inactive) | 13.8% (inactive) | 32.2% (inactive)
